Assay results from the supplement of paper PMC8699584.
Several values for one entry are separate records, joined by “and”; a condition that tells them apart may be missing. Identical values can stand only once. Counter-ions that a name gives are not always drawn. ± gives the standard deviation of the averaged measurements.

Experiments:
Molm13 = assay: cell viability relative to DMSO control (bortezomib = 0%); higher = less growth inhibition; conditions: 10 nM; 72 h
In short: (§1)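 Acute myeloid leukemia cells, 1000 per well in 50 µL, were incubated for 72 h on 384-well plates with 679 approved and investigational compounds, each at a single 10 nM dose. Viability was read by CellTiter-Glo luminescence. Values were expressed as percentages through per-plate linear regression against DMSO-treated (100%) and positive-control-treated (0%) cells.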

Mv4-11 = assay: as above; conditions: 10 nM; 72 h
In short: as §1

Structure (SMILES)	cell viability (Molm13)	cell viability (Mv4-11)
O=C(NCc1ccccc1)c1csc(Nc2ccncn2)n1 [Thiazovivin]	115 ± 7.6%	113 ± 3.7%
Oc1ccc2c(c1)OCO2 [Sesamol]	103 ± 1.4%	113.6 ± 0.84%
COc1ccc(-c2cc(=O)c3c(O)cc(O)cc3o2)cc1O [Diosmetin]	93.4 ± 11%	96.8 ± 6.3%
CN1CCN(c2ccc(C(=O)Nc3cc(-c4cccc(NS(=O)(=O)c5ccccc5)c4)[nH]n3)cc2)CC1	61.4 ± 18%	85.5 ± 9.9%
CCOC(=O)c1c2c3c(cccc3[nH]c1=O)C(=O)c1ccccc1-2	124 ± 7.7%	103 ± 19%
N#Cc1c(-c2ccccc2)cc(-c2cc(Br)ccc2O)[nH]c1=O	125 ± 30%	114 ± 9.7%
C=CC(=O)Nc1cc(Nc2nccc(-c3cn(C)c4ccccc34)n2)c(OC)cc1N(C)CCN(C)C [AZD-9291 mesylate]	102 ± 5.5%	94.8 ± 6.1%
Cc1nc(Nc2ncc(C(=O)Nc3c(C)cccc3Cl)s2)cc(N2CCN(CCO)CC2)n1 [Dasatinib monohydrate]	80.8 ± 25%	106 ± 9.4%
CCc1cc2c(cc1N1CCC(N3CCOCC3)CC1)C(C)(C)c1[nH]c3cc(C#N)ccc3c1C2=O [Alectinib]	102 ± 7.8%	100 ± 2.9%
CS(=O)(=O)CCNCc1ccc(-c2ccc3ncnc(Nc4ccc(OCc5cccc(F)c5)c(Cl)c4)c3c2)o1	103 ± 8.2%	108 ± 9%
NC(=O)c1ncn([C@@H]2O[C@H](CO)[C@@H](O)[C@H]2O)c1N [AICAR (Acadesine)]	110 ± 7.6%	111 ± 9.2%
CNC(=O)c1cc(Oc2ccc(NC(=O)c3cccc(C(F)(F)F)c3)cc2)ccn1	96.3 ± 16%	103 ± 4.9%
CCc1cc(-c2n[nH]c(C)c2-c2ccc3c(c2)OCCO3)c(O)cc1O	102 ± 20%	94.9 ± 12%
CC(=O)/C(C)=N/O [2,3-Butanedione 2-Monoxime]	79.4 ± 21%	119 ± 7.6%
CC(C)n1nc(-c2ccc3oc(N)nc3c2)c2c(N)ncnc21	89.4 ± 12%	86.16 ± 0.51%
COc1ccc(C=C(C#N)c2cccnc2)cc1OC	100 ± 14%	103 ± 0.99%

Structure (SMILES)	cell viability (Molm13)	cell viability (Mv4-11)
Cc1ccc(S(=O)(=O)NC(=O)NN2CC3CCCC3C2)cc1 (configuration not stated) [Gliclazide]	98.5 ± 5.5%	113 ± 6.1%
Cc1cc(N)c2ccccc2[n+]1CCCCCCCCCC[n+]1c(C)cc(N)c2ccccc21 [Dequalinium chloride]	92.3 ± 15%	96.3 ± 16%
CCN1/C(=C/C(C)=O)Sc2ccc(OC)cc21	106 ± 11%	104 ± 6.5%
CS(=O)(=O)N1CCN(Cc2cc3nc(-c4cccc5[nH]ncc45)nc(N4CCOCC4)c3s2)CC1	89.9 ± 12%	106.7 ± 0.54%
Cc1ccc(NC(=O)c2ccc(CN3CCN(C)CC3)cc2)cc1Nc1nccc(-c2cccnc2)n1 [Imatinib Mesylate (STI571)]	105 ± 13%	106 ± 7.4%
COC(=O)C1=CC[C@@]23CC[C@@H]([C@@](C)(/C=C/C=C(\C)C(=O)O)OC2=O)[C@@]3(OC(C)=O)CC1 [Pseudolaric Acid B]	101 ± 3.5%	104 ± 11%
CNC(=O)Nc1cc(Oc2cncc(C)c2)c(-c2ccc(OCC(C)(C)O)nc2)cn1	101.5 ± 0.58%	101 ± 6.8%
CS(=O)(=O)N1CCc2c(-c3cnc(N)nc3)nc(N3CCOCC3)nc21	119.7 ± 0.72%	126 ± 9.7%
COc1cc2nccc(Oc3ccc(NC(=O)NC4CC4)c(Cl)c3)c2cc1C(N)=O [Lenvatinib (E7080)]	112 ± 6.8%	123 ± 14%
CC(=O)c1c(C)c2cnc(Nc3ccc(N4CCNCC4)cn3)nc2n(C2CCCC2)c1=O	89.3% and 111%	105% and 111%
O=c1ccc2ccc(O)c(O)c2o1 [Daphnetin]	100 ± 4.2%	109 ± 12%
O=C(O)CCC(=O)Nc1ccc(Br)cn1 [Bikinin]	92.5 ± 2.2%	99.9 ± 1.9%
Nc1nccc(-c2c(-c3ccc(F)cc3)ncn2C2CCCCC2)n1	96.6 ± 18%	114.4 ± 0.84%
FC(F)(F)c1ccc(CNc2ccc(Cc3c[nH]c4ncc(Cl)cc34)cn2)cn1	89.207 ± 0.064%	105 ± 16%
CC(=O)CC(c1ccccc1)c1c(O)c2ccccc2oc1=O (configuration not stated) [Warfarin sodium]	105 ± 6.5%	114 ± 4.9%
